Measurements published in PubChem BioAssay AID1159580 (chemical genetic matrix, 2015).
Among all 5,500 compounds or so, about 2,000 (36%) were called active. Inconclusive results (about 18%) are left out. No stated cut-off is given here; in the data, active means normalized growth mostly below about 0.91 (no sharp cut-off); inconclusive means no clear call, values can overlap the other calls; inactive means mostly above about 0.92. Some of the results follow.

Assay: chemical genetic growth profiling, strain panel (AID 1159580);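 further: tested at 20 µM; growth read once vehicle control cultures reached saturation at 30 °C; 1 = growth at the plate median or of vehicle wells; lower values mean less growth of the strain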
Details: growth OD

Measured: normalized growth

C=CC(C1=CC(=O)C(OC)=CC1=O)c1ccc(OC)cc1 (configuration not stated)
active: S. cerevisiae deletion strains, locus YJR075W, strain HOC1, active compounds read low 0.859 | S. cerevisiae deletion strains, locus YKL160W, strain elf1, active compounds read low 0.741 | S. cerevisiae deletion strains, locus YKR001C, strain vps1, active compounds read low 0.814 | S. cerevisiae deletion strains, locus YLL026W, active compounds read low 0.839 | S. cerevisiae deletion strains, locus YLR027C, strain aat2, active compounds read low 0.759 | S. cerevisiae deletion strains, locus YLR221C, strain rsa3, active compounds read low 0.701 | S. cerevisiae deletion strains, locus YLR258W, strain gsy2, active compounds read low 0.849 | S. cerevisiae deletion strains, locus YLR262C, strain YPT6 (second series), active compounds read low 0.39 | S. cerevisiae deletion strains, locus YLR268W, strain sec22, active compounds read low 0.87 | S. cerevisiae deletion strains, locus YLR320W, strain mms22, active compounds read low 0.276 | S. cerevisiae deletion strains, locus YLR342W, strain FKS1 (second series), active compounds read low 0.674 | S. cerevisiae deletion strains, locus YLR370C, strain arc18, active compounds read low 0.864 | S. cerevisiae deletion strains, locus YLR418C, strain cdc73, active compounds read low 0.783 | S. cerevisiae deletion strains, locus YML032C, strain rad52, active compounds read low 0.855 | S. cerevisiae deletion strains, locus YML120C, strain ndi1, active compounds read low 0.911 | S. cerevisiae deletion strains, locus YMR058W, strain fet3, active compounds read low 0.84 | S. cerevisiae deletion strains, locus YMR125W, strain sto1, active compounds read low 0.779 | S. cerevisiae deletion strains, locus YMR205C, strain PFK2, active compounds read low 0.715 | S. cerevisiae deletion strains, locus YMR223W, strain ubp8, active compounds read low 0.851 | S. cerevisiae deletion strains, locus YNL071W, strain lat1, active compounds read low 0.15 | S. cerevisiae deletion strains, locus YNL233W, strain BNI4, active compounds read low 0.862 | S. cerevisiae deletion strains, locus YNL248C, strain rpa49, active compounds read low 0.727 | S. cerevisiae deletion strains, locus YNL307C, strain MCK1, active compounds read low 0.412 | S. cerevisiae deletion strains, locus YNR052C, strain pop2, active compounds read low 0.901 | S. cerevisiae deletion strains, locus YOL147C, strain pex11, active compounds read low 0.903 | S. cerevisiae deletion strains, locus YOR001W, strain rrp6, active compounds read low 0.844 | S. cerevisiae deletion strains, locus YOR070C, strain gyp1, active compounds read low 0.817 | S. cerevisiae deletion strains, locus YOR083W, strain WHI5, active compounds read low 0.788 | S. cerevisiae deletion strains, locus YOR106W, strain vam3, active compounds read low 0.642 | S. cerevisiae deletion strains, locus YOR136W, strain idh2, active compounds read low 0.919 | S. cerevisiae deletion strains, locus YOR184W, strain ser1, active compounds read low 0.738 | S. cerevisiae deletion strains, locus YOR270C, strain vph1, active compounds read low 0.416 | S. cerevisiae deletion strains, locus YOR290C, strain snf2, active compounds read low 0.851 | S. cerevisiae deletion strains, locus YPL051W, strain arl3, active compounds read low 0.657 | S. cerevisiae deletion strains, locus YPL078C, strain atp4, active compounds read low 0.802 | S. cerevisiae deletion strains, locus YPL240C, strain hsp82, active compounds read low 0.851 | S. cerevisiae deletion strains, locus YPR163C, strain tif3, active compounds read low 0.8 | S. cerevisiae deletion strains, strain wtn01, active compounds read low 0.877 | S. cerevisiae strains, strain wild type, active compounds read low 0.886
inactive: S. cerevisiae deletion strains, locus YJR066W, strain TOR1, active compounds read low 0.94 | S. cerevisiae deletion strains, locus YKL009W, strain mrt4, active compounds read low 0.944 | S. cerevisiae deletion strains, locus YKL068W, active compounds read low 0.976 | S. cerevisiae deletion strains, locus YKL085W, strain MDH1 (second series), active compounds read low 0.966 | S. cerevisiae deletion strains, locus YKL085W, strain MDH1, active compounds read low 0.966 | S. cerevisiae deletion strains, locus YKL190W, strain CNB1, active compounds read low 0.947 | S. cerevisiae deletion strains, locus YKR026C, strain gcn3, active compounds read low 0.967 | S. cerevisiae deletion strains, locus YKR091W, strain srl3, active compounds read low 0.998 | S. cerevisiae deletion strains, locus YLL001W, strain dnm1, active compounds read low 0.907 | S. cerevisiae deletion strains, locus YLL041C, strain sdh2, active compounds read low 0.955 | S. cerevisiae deletion strains, locus YLR039C, strain RIC1, active compounds read low 0.819 | S. cerevisiae deletion strains, locus YLR058C, strain SHM2, active compounds read low 0.952 | S. cerevisiae deletion strains, locus YLR102C, strain apc9, active compounds read low 0.945 | S. cerevisiae deletion strains, locus YLR113W, strain HOG1, active compounds read low 0.958 | S. cerevisiae deletion strains, locus YLR262C, strain YPT6, active compounds read low 0.71 | S. cerevisiae deletion strains, locus YLR330W, strain CHS5, active compounds read low 0.968 | S. cerevisiae deletion strains, locus YLR342W, strain FKS1, active compounds read low 0.914 | S. cerevisiae deletion strains, locus YLR357W, strain rsc2, active compounds read low 1.07 | S. cerevisiae deletion strains, locus YLR371W, strain rom2, active compounds read low 0.941 | S. cerevisiae deletion strains, locus YLR384C, strain iki3, active compounds read low 0.974 | S. cerevisiae deletion strains, locus YML016C, strain PPZ1, active compounds read low 0.973 | S. cerevisiae deletion strains, locus YML124C, strain tub3, active compounds read low 0.949 | S. cerevisiae deletion strains, locus YMR078C, strain ctf18, active compounds read low 0.914 | S. cerevisiae deletion strains, locus YMR129W, active compounds read low 1 | S. cerevisiae deletion strains, locus YMR263W, strain SAP30, active compounds read low 0.946 | S. cerevisiae deletion strains, locus YMR307W, strain GAS1, active compounds read low 0.793 | S. cerevisiae deletion strains, locus YNL067W, strain RPL9B, active compounds read low 0.947 | S. cerevisiae deletion strains, locus YNL128W, strain TEP1, active compounds read low 0.942 | S. cerevisiae deletion strains, locus YNL153C, strain GIM3, active compounds read low 0.983 | S. cerevisiae deletion strains, locus YNL183C, strain NPR1, active compounds read low 0.972 | S. cerevisiae deletion strains, locus YNL209W, strain ssb2, active compounds read low 0.939 | S. cerevisiae deletion strains, locus YNL250W, strain rad50, active compounds read low 0.944 | S. cerevisiae deletion strains, locus YNL271C, strain bni1, active compounds read low 0.957 | S. cerevisiae deletion strains, locus YNL298W, strain CLA4, active compounds read low 0.928 | S. cerevisiae deletion strains, locus YNL322C, strain KRE1 (second series), active compounds read low 0.996 | S. cerevisiae deletion strains, locus YNL322C, strain KRE1, active compounds read low 0.966 | S. cerevisiae deletion strains, locus YNR049C, strain mso1, active compounds read low 0.962 | S. cerevisiae deletion strains, locus YOL006C, strain TOP1, active compounds read low 0.669 | S. cerevisiae deletion strains, locus YOL012C, strain htz1 0.791 | S. cerevisiae deletion strains, locus YOR061W, strain CKA2, active compounds read low 0.962 | S. cerevisiae deletion strains, locus YOR069W, strain VPS5, active compounds read low 0.962 | S. cerevisiae deletion strains, locus YOR080W, strain dia2, active compounds read low 1 | S. cerevisiae deletion strains, locus YOR144C, strain elg1, active compounds read low 0.956 | S. cerevisiae deletion strains, locus YOR231W, strain MKK1, active compounds read low 1.03 | S. cerevisiae deletion strains, locus YOR265W, strain rbl2, active compounds read low 0.945 | S. cerevisiae deletion strains, locus YOR316C, strain cot1, active compounds read low 0.947 | S. cerevisiae deletion strains, locus YPL055C, strain LGE1, active compounds read low 0.869 | S. cerevisiae deletion strains, locus YPL106C, strain sse1, active compounds read low 1.03 | S. cerevisiae deletion strains, locus YPL241C, strain CIN2, active compounds read low 0.982 | S. cerevisiae deletion strains, locus YPL256C, strain CLN2, active compounds read low 1.08 | S. cerevisiae deletion strains, locus YPR119W, strain clb2, active compounds read low 0.944 | S. cerevisiae deletion strains, locus YPR141C, strain kar3, active compounds read low 0.963 | S. cerevisiae deletion strains, locus YPR167C, strain met16, active compounds read low 0.95
